Unmarked numbers belong to inactive results.
Columns and labels:
Experiment in all cases: log2 ratio of Biotin-Ahx-Ub-VS probe labelling (fragment/DMSO); higher = less target engagement (more negative = stronger competition), active = hit call of the paper (q ≤ 0.05, log2 ratio ≤ -1)
Details in all cases: compound concentration: 200 uM; treatment time: 3 h
OTUD6B = target: T1, OTUD6B (UniProt Q8N6M0)
T1 sequence (whole entry): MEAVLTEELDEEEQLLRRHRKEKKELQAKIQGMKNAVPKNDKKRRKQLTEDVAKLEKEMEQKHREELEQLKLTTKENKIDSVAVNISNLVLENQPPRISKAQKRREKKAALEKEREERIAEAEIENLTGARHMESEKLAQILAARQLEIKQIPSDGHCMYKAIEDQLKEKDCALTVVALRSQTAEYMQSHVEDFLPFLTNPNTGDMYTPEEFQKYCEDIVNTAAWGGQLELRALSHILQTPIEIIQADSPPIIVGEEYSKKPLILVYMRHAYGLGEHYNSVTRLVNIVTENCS
Outline: (§1)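 HEK293T lysate (495 µg per sample, in Tris/CHAPS/IGEPAL buffer with protease inhibitors) was treated in triplicate with fragment at 200 µM or with DMSO for 3 h. It was then treated with Biotin-Ahx-Ub-VS (0.5 µM final) for 1 h. Labelled DUBs were NeutrAvidin-enriched, digested with LysC and trypsin, and run by diaPASEF LC-MS/MS. Spectronaut label-free quantities were global-median-normalised. Values are average log2 ratios fragment/DMSO by unpaired t-test, using proteins with ≥2 unique peptides.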

OTUD7B = target: T2, OTUD7B (UniProt Q6GQQ9)
T2 sequence (whole entry): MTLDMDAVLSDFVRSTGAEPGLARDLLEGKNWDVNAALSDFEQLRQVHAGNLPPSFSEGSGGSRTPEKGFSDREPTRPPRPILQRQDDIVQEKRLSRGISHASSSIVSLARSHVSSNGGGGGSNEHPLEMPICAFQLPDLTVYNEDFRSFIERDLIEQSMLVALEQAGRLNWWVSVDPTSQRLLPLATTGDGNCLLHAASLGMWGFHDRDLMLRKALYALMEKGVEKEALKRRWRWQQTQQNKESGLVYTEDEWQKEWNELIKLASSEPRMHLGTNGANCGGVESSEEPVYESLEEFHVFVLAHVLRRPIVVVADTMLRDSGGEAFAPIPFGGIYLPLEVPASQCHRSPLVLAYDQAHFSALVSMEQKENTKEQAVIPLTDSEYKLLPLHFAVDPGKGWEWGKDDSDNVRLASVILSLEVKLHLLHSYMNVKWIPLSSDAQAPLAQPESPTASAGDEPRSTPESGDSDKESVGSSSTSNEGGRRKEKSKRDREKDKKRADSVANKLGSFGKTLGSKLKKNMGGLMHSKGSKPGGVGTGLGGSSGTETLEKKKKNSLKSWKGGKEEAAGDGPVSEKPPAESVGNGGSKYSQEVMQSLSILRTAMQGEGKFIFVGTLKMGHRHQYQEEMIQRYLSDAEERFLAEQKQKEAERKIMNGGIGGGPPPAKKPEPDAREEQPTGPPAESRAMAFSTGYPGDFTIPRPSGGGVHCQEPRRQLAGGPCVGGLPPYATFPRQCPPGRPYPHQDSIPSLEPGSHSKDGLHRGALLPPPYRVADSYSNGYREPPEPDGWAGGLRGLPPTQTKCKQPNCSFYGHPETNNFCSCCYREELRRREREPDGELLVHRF
Outline: as §1

PRPF8 = PRPF8 (UniProt Q6P2Q9)
Outline: as §1

PSMD7 = target: T3, PSMD7 (UniProt P51665)
T3 sequence (whole entry): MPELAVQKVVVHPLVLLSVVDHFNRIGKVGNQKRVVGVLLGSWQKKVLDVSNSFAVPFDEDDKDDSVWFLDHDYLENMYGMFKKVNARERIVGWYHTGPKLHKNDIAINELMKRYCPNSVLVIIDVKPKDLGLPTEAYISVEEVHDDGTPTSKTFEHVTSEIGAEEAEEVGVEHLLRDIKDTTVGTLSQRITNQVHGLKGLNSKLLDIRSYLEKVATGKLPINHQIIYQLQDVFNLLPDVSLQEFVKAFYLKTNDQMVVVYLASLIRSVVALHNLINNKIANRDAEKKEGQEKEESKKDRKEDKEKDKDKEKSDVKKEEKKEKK
Outline: as §1

UCHL1 = UCHL1 (UniProt P09936)
Sequence of UCHL1 (P09936 whole entry, looked up): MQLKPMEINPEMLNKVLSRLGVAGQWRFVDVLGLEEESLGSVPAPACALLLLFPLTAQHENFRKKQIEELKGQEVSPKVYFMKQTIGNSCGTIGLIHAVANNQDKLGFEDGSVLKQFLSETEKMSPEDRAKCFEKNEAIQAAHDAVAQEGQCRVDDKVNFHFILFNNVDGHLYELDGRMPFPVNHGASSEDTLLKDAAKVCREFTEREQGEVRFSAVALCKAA
Outline: as §1

UCHL3 = target: T4, UCHL3 (UniProt P15374)
T4 sequence (whole entry): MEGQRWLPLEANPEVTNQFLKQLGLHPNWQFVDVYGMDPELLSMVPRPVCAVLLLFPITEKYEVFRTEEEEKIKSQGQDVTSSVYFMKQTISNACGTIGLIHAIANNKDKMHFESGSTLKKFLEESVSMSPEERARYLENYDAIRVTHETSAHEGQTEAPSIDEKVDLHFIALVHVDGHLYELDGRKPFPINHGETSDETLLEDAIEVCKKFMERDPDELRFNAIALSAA
Outline: as §1

UCHL5 = target: T5, UCHL5 (UniProt Q9Y5K5)
T5 sequence (whole entry): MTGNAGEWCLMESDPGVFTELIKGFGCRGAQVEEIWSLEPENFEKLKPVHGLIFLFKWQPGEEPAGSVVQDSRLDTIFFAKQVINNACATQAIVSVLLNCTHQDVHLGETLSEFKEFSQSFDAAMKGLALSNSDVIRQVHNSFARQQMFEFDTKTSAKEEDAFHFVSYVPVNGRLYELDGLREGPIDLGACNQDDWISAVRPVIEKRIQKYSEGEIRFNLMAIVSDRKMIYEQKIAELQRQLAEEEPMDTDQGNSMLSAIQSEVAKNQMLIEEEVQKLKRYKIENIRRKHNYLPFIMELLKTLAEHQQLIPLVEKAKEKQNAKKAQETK
Outline: as §1

USP10 = USP10 (UniProt Q14694)
Sequence of USP10 (Q14694 whole entry): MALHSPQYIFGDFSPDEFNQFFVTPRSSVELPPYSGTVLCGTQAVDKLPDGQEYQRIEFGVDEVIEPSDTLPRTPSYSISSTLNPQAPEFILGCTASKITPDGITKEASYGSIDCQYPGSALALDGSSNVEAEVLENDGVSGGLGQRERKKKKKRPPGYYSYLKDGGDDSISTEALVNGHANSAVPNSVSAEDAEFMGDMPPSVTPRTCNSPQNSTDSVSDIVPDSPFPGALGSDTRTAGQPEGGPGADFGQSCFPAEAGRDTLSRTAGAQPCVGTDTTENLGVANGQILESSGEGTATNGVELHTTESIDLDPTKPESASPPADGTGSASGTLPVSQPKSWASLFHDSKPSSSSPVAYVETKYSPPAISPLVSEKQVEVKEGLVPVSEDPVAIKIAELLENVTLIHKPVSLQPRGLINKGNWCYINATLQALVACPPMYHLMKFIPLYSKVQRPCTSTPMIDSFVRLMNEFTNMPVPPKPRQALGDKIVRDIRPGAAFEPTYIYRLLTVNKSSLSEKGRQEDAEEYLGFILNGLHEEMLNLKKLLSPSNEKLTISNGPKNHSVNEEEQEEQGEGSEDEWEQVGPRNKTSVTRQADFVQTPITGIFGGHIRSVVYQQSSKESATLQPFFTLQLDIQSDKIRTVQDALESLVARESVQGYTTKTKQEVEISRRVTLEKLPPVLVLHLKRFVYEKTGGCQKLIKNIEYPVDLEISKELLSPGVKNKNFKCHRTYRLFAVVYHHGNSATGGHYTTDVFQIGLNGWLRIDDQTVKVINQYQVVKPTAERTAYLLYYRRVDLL
Outline: as §1

USP15 = target: T6, USP15 (UniProt Q9Y4E8)
T6 sequence (whole entry): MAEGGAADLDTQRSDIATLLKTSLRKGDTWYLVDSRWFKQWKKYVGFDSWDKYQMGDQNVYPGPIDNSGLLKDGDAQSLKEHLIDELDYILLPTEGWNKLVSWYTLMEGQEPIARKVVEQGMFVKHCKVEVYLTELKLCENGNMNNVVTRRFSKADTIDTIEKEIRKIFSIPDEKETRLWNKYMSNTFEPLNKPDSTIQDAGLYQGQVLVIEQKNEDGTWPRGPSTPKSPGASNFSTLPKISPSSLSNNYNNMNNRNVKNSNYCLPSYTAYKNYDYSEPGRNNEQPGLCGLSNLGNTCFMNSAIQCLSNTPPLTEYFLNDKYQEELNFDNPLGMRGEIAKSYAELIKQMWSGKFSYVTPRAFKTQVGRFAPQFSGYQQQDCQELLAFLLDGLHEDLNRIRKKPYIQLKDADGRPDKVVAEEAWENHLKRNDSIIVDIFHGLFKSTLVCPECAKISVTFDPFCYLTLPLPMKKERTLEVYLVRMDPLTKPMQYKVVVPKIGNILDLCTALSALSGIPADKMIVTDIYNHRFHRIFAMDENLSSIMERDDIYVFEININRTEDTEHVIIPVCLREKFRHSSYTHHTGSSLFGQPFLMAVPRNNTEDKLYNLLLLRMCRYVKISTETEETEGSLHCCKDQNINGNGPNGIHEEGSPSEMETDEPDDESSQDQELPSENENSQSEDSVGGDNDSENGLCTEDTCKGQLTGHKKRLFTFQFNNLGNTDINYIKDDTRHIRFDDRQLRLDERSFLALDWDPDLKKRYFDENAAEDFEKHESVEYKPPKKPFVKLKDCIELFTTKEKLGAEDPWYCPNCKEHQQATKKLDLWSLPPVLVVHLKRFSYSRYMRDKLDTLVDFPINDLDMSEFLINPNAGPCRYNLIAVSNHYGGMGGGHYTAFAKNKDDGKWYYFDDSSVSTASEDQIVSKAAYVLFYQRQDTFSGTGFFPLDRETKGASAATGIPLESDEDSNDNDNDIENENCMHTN
Outline: as §1

USP16 = USP16 (UniProt Q9Y5T5)
Sequence of USP16 (Q9Y5T5 whole entry, looked up): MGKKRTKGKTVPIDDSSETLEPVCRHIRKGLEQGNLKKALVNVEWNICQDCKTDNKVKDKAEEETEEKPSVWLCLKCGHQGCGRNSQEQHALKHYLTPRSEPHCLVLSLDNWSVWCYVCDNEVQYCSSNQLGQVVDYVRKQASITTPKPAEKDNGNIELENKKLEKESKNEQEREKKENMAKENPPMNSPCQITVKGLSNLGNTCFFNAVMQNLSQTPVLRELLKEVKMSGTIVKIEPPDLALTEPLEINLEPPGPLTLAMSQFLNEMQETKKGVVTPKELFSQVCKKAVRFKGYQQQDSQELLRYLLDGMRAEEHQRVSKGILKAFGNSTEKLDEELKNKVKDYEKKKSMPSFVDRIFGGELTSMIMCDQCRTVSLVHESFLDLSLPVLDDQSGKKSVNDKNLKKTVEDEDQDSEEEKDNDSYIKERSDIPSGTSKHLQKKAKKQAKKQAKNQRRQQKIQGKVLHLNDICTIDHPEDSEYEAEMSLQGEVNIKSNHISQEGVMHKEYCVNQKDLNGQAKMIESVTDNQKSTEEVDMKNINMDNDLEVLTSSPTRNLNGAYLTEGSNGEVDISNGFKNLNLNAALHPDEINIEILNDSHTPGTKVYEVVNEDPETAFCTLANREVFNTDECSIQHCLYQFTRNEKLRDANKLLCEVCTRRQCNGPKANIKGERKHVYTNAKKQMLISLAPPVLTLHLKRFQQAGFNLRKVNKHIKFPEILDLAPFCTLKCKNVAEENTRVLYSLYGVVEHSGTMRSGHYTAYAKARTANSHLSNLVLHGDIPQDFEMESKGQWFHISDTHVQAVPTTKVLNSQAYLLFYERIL
Outline: as §1

Structure (SMILES): O=C(CCl)NCC(=O)N1CCCC1
- log2 ratio of Biotin-Ahx-Ub-VS probe labelling (OTUD6B): -0.139
- log2 ratio of Biotin-Ahx-Ub-VS probe labelling (OTUD7B): -0.187
- log2 ratio of Biotin-Ahx-Ub-VS probe labelling (PRPF8): -0.0276
- log2 ratio of Biotin-Ahx-Ub-VS probe labelling (PSMD7): -0.18
- log2 ratio of Biotin-Ahx-Ub-VS probe labelling (UCHL1): -1.42 (active)
- log2 ratio of Biotin-Ahx-Ub-VS probe labelling (UCHL3): 0.0513
- log2 ratio of Biotin-Ahx-Ub-VS probe labelling (UCHL5): -0.323
- log2 ratio of Biotin-Ahx-Ub-VS probe labelling (USP10): -0.0856
- log2 ratio of Biotin-Ahx-Ub-VS probe labelling (USP15): -0.0663
- log2 ratio of Biotin-Ahx-Ub-VS probe labelling (USP16): 0.0192

Reference: the supplement of paper PMC11732987, “Enantioselective OTUD7B fragment discovery through chemoproteomics screening and high-throughput optimisation” (Communications Chemistry, 2025)
